This is a sample that favours compounds with a hit; in the whole collection about 11% have one here.
Pf growth 96h: Primary qHTS for delayed death inhibitors of the malarial parasite plastid, 96 hour incubation. P. falciparum luciferase reporter growth, 96 h. 320,000 compounds, 6.9% hits. Potency, µM (top dose mostly 28.7 µM), for the others: top-dose activity change, negative = inhibition, usual class: inhibitors; further: on the % scale 0 is the no-effect control and ±100 the full control effect
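Infected RBCs, 2% Hct / 0.05% parasitemia final; luciferase-reporter P. falciparum; cpd 96 h, 37 C, 5% CO2; luciferase detection reagent; luminescence.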
Pf growth 48h: Primary qHTS for delayed death inhibitors of the malarial parasite plastid, 48 hour incubation; 310,000 compounds, 5.9% hits; P. falciparum luciferase growth in erythrocytes, 48 h; AID 504832, 2011; Potency, µM (doses to about 28.7 µM), for the others: at the top dose activity change, negative = inhibition, actives largely listed as inhibitors; further: on the % scale 0 is the no-effect control and ±100 the full control effect
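Luciferase-expressing parasites in RBCs, 2% Hct / 0.1% parasitemia final; RPMI 1640 + 0.5% Albumax; 37 C, 5% CO2, one generation; luminescence read-out, lower signal = inhibition.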
Sm TGR inh: qHTS Assay for the Inhibitors of Schistosoma Mansoni Peroxiredoxins; Schistosoma mansoni thioredoxin glutathione reductase (TGR), Q962Y6; purified TGR, DTNB reduction, TNB absorbance 405 nm; Potency, µM (doses to about 114 µM), for inactives: top-dose activity change, negative = inhibition, most hits filed as inhibitors; 360,000 compounds, 3% hits; further: on the % scale 0 is the no-effect control and ±100 the full control effect; nearly all actives have a fitted effect of over 60% in size
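Kinetic colorimetric format: TGR-catalysed, NADPH-driven DTNB reduction monitored via TNB absorbance. Enzyme dispensed at 20 nM; compound exposure 15 min at room temperature before reaction start.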
AMA1 RON2 block: qHTS for Inhibitors of AMA1-RON; Towards Development of Antimalarial Drug Lead: Primary Screen | Plasmodium falciparum AMA1 (3D7) - RON2 peptide interaction | AlphaScreen AMA1-biotinylated RON2 peptide binding | Potency, µM (series often up to 58.2 µM), for inactives: at the top dose activity change, negative = inhibition, actives largely listed as inhibitors | 360,000 compounds, 0.2% hits;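 further: 0% = vehicle wells and -100% = peptide control; nearly all actives have a fitted effect of over 45% in size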
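AMA1 (3D7) with his tag at 25 nM final met compounds first, then biotinylated RON2 peptide at 25 nM; detection used donor plus acceptor beads, 10 µg/mL apiece, read by AlphaScreen after 30 min at room temperature.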
NS1 function inh: qHTS Assay for Inhibitors of Influenza NS1 Protein Function; AID 2326, 2010; Potency, µM (doses to about 46.1 µM), for inactives: top-dose activity, positive = more growth; 270,000 compounds, 0.4% hits; calls by dose curve; further: actives are rising curves; nearly all actives have a fitted effect of over 50% in size
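S. cerevisiae expressing influenza A NS1, grown in glucose, washed, then diluted 1:100 into pH 6.0 -URA galactose medium with 23 nl compound. Growth recovery read as OD600; NS1-free strain serves as control.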
Numbers without * were called inactive; ? = inconclusive; / = not tested or not shown; [ ] = remark or other dose. Unless noted, the call rests on the fitted dose curve; in most records, active means well fitted curve in the direction sought with a large enough effect; inconclusive means small, poorly fitted or top-dose-only effect, or another doubt; inactive means no such curve, though single readings can be large; an effect the other way counts as inactive or inconclusive. Potency means the concentration at half of the fitted maximal effect.

SMILES | Pf growth 96h | Pf growth 48h | Sm TGR inh | AMA1 RON2 block | NS1 function inh
CCN(CC)CCOc1ccc2c(c1)C(=O)c1cc(OCCN(CC)CC)ccc1-2 | 6µM* | 4.3µM* | / | / | /
COc1ccc(/C=C/C(=O)Nn2cnnc2)cc1 | ? | 3% | 3% | -6% | 7%
CC(C)C[C@H](NC(=O)c1[nH]cnc1C(=O)Nc1ccc(CNC(=O)OC(C)(C)C)cc1)C(=O)OCc1ccccc1 | ? | 12µM* | -2% | 99% | -3%
CC1CN(c2nc3ccccn3c(=O)c2/C=C(\C#N)C(N)=O)CC(C)O1 (stereo not given) | 58% | 26% | 8% | -4% | 1%
C=CC(=O)N=c1sc2ccccc2n1-c1ccccc1 | ? | 35% | 40µM* | 22% | /
CCOc1ccc(NC(=O)CSc2nc3c(c(=O)n2C)SC(C)C3)cc1 (stereo not given) | 7.4µM* | 13µM* | -19% | -5% | ?
c1ccc(-c2cnnc(-c3ccccn3)n2)cc1 | / | / | / | 10µM* | /
CCN1CCc2nc3sc(C(=O)c4ccccc4)c(N)c3cc2C1 | / | / | -2% | / | /
COc1ccc(-c2csc3nc(C)nc(N4CCC(C)CC4)c23)cc1OC | -22% | -6% | 7% | ? | /
COCC(C)n1c(SCC(=O)NC(=O)Nc2ccc3c(c2)OCCO3)nc2ccccc2c1=O (stereo not given) | ? | 12µM* | -3% | -17% | -31%
O=C(N/N=C/C=C/c1ccco1)/C(=C/c1ccccc1)NC(=O)c1ccccc1 | ? | 10% | 45µM* | 73% | 26%
CCOC(=O)c1sc(NC(=O)CSC(=S)N2CCN(C)CC2)nc1C | ? | 8.3µM* | 6% | -10% | 3%
CCOc1ccc(CCNC(=O)CCNC(=O)c2ccccc2Cl)cc1OCC | ? | 12µM* | 7% | 0% | 11%
O=C(Nc1ncc(Cc2ccccc2Cl)s1)c1ccc(-c2cccc([N+](=O)[O-])c2)o1 | 37% | ? | -1% | 82% | 7%
CC(/C=C/c1ccco1)=N\NC(=O)COc1ccc(C)c(C)c1 | 3% | 31% | 7.1µM* | -16% | -8%
COc1ccccc1N1CCN(S(=O)(=O)CCNC(=O)C2CCCCC2)CC1 | 2% | -6% | -6% | -19% | /
CN1CCc2c(sc(N)c2C(=O)c2ccc(Cl)cc2)C1 | 4.7µM* | ? | -25% | 1% | -2%
CN(Cc1ccccc1)C(=O)COC(=O)c1ccc(Cl)cc1N | 17% | 12% | 0% | 3% | /
Cc1nc(NC(=O)CC(C)C)sc1-c1csc(Nc2ccc(Cl)cc2Cl)n1 | 9.3µM* | ? | 10% | 11% | ?
Cn1c(-c2ccc(-c3ccccc3)cc2)c[nH]c1=S | ? | 5.2µM* | 0% | 48% | -47%
O=C(Nc1ccc(Br)cc1F)c1cc(S(=O)(=O)NCc2ccc(F)cc2)ccc1F | / | / | 0% | / | /
CCOC(=O)C1=NNC(C(=O)OCC)C1C(=O)OCC (stereo not given) | / | / | / | -7% | /
COc1cc(O)c(C(CCN2CCCCC2)c2cc(OC)c(OC)c(OC)c2)c(OC)c1 (stereo not given) | 1.9µM* | 0.74µM* | -19% | 3% | 2%
O=C(CNc1ccc(Br)cc1)Nc1ccc(S(=O)(=O)N2CCCCC2)cc1 | / | / | / | -7% | /
COc1ccccc1CN1CC(C(=O)N(C)Cc2ccc(C)o2)CCC1=O (stereo not given) | 8% | 4% | 20µM* | -11% | -3%
SMILES | Pf growth 96h | Pf growth 48h | Sm TGR inh | AMA1 RON2 block | NS1 function inh
O=C(Nc1nc(-c2ccccn2)cs1)C1COc2ccccc2O1 (stereo not given) | 0.37µM* | 8.3µM* | 18% | -42% | -125%
Cc1ccc(S(=O)(=O)NCC(=O)OCC(=O)N2C(C)CCCC2C)cc1 (stereo not given) | / | / | / | 0% | /
CC(O)[C@H]1CN=C(N)N1CCCCC1CCCCC1 (stereo not given in full) | 3.3µM* | 9.3µM* | 6% | 3% | 1%
Cc1c(NC(=S)NC(=O)c2ccc(-c3ccc(Cl)cc3)o2)cccc1C(=O)O | 14% | 4% | 13µM* | 35% | /
O=C(C[N+]1(CC#Cc2ccccc2)CCCCC1)c1ccccc1 | ? | 9.3µM* | -27% | -4% | /
CC(=O)N(C)C(c1ccc(N(C)C)cc1)c1nnnn1-c1c(C)cccc1C (stereo not given) | 5.2µM* | 5.2µM* | 0% | ? | -4%
CCCCNS(=O)(=O)c1cc(-c2nn(C)c(=O)c3ccccc23)ccc1C | 14% | 13µM* | -26% | -8% | -1%
N#CCCN1CCCc2cc(N=Nc3ccc(C(F)(F)F)cc3)ccc21 | -25% | 2% | 6% | ? | 13%
CCCCNC(=O)c1ccc(CS(=O)(=O)c2ccc(C)cc2)o1 | 36% | 22% | 45µM* | 0% | -5%
O=C(CSc1nc2ccccc2c(=O)n1CCCN1CCOCC1)Nc1ccc(F)c(Cl)c1 | / | / | / | -13% | /
C[C@H](NC(=O)c1nc[nH]c1C(=O)N[C@@H](C)C(=O)OC(C)(C)C)C(=O)OCc1ccccc1 | 1% | -2% | 5% | 149% | 14%
O=[N+]([O-])c1ccccc1-c1cc(-c2ccccc2O)n[nH]1 | 100% | 209% | -9% | 53% | -50%
COc1ccccc1N(O)C1CC(=O)N(c2ccc(Br)cc2)C1=O (stereo not given) | 16% | 4% | 2.8µM* | 4% | -17%
CCC(C)n1cnc2c(c1=O)c1nc3ccccc3nc1n2Cc1ccc2c(c1)OCO2 (stereo not given) | ? | 3.7µM* | 5% | / | 15%
COc1ccc(NC(=O)Nc2ccccc2SC)cc1 | 5.9µM* | 239% | -4% | -4% | -8%
CCOC(=O)c1ccc(NC(=O)c2ccccc2[N+](=O)[O-])cc1 | 9% | 46% | -4% | 11% | -6%
O=C(COC(=O)c1ncc(Cl)c(Cl)c1Cl)Nc1ccc(Cl)cn1 | 10% | 6% | 40µM* | -15% | /
CC(=O)c1ccc(NC(=O)C(C)Oc2ccc(N(C)S(=O)(=O)c3ccc(C)cc3)cc2)cc1 (stereo not given) | 13µM* | 15µM* | -3% | -4% | /
CCOC(=O)c1c(-c2ccc(C)cc2)csc1NC(=O)C1CCCO1 (stereo not given) | 9.3µM* | ? | -7% | -15% | -21%
Cc1sc2c(c1C)c(=O)n(-c1cccc(C(F)(F)F)c1)c(=O)n2Cc1ccc(F)cc1 | / | / | 0% | / | /
O=c1cc(-c2ccccc2)[nH]c2cc(Cl)ccc12 | 8.3µM* | 4.7µM* | -11% | -10% | -1%
CC(C)(C)SCCNC(=O)c1ccc(CN2CCc3ccccc3C2)cc1 | -3% | -37% | 4% | -3% | 0%

Bioassay records (PubChem BioAssay)
